Compounds with a hit are over-represented: about 3.6% of the library has one in this group of screens.
IkB signaling = IkB Signaling. ABC-DLBCL IkBa-CBG/CBR dual luciferase ratio, 4 h; response scale: scaled: untreated 0%, proteasome inhibitor 100%. Potency, µM (series often up to 57.1 µM), for inactives: at the highest dose IkBa stabilization activation. AID 445, 2006. 110,000 tested, 0.04% active; active = well fitted curve in the direction sought with a large enough effect in the signal ratio, not every such curve was filed as active; inconclusive = small, poorly fitted or top-dose-only effect, or a change in a side signal; the % refers to the signal ratio;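 also: the direction sought is a rising ratio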
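Curves were fitted separately to fusion (green), unfused (red) and ratio luminescence, then classed by r2, magnitude and activity. Cells: OCI-Ly3, 4 h compound plus doxycycline at 37C; 10 uM MG-132 defined full response.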
15-hLO inh = qHTS Assay for Inhibitors of 15-hLO (15-human lipoxygenase). purified 15hLO-1, xylenol orange hydroperoxide absorbance. Potency, µM (top dose mostly 57.1 µM), for inactives: at the highest dose activity change, negative = inhibition, actives largely listed as inhibitors. 74,000 tested, 1.4% active. AID 887, 2007; also: % is scaled to controls: 0 for no effect and ±100 for the full control effect; nearly all actives have a fitted effect of over 55% in size
Target sequence (P16050 whole entry, looked up): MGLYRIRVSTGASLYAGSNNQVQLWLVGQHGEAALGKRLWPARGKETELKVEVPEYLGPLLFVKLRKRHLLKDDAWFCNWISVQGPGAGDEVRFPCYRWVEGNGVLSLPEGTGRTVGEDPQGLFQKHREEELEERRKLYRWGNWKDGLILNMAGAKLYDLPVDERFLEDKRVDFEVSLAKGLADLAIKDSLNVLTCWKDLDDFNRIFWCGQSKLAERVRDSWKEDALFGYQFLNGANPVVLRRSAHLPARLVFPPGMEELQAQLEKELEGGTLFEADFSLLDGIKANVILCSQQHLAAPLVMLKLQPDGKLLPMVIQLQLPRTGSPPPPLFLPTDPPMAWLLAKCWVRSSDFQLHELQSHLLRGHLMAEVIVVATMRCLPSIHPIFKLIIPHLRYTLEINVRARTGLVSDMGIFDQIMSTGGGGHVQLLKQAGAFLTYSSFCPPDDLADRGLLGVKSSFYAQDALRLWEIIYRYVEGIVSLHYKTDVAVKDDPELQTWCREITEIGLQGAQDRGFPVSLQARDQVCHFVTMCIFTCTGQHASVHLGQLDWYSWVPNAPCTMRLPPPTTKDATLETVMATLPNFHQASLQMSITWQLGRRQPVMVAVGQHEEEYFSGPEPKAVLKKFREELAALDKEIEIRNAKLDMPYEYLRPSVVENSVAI
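Compounds were preincubated 15 min at room temperature with 40 nM purified human enzyme (25 mM Hepes pH 7.5, 0.01% Triton X-100); 50 uM arachidonic acid reacted 6 min. Fe-xylenol orange detection, 30 min, absorbance ratio 573/405 nm.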
Hsp90 Hop PPI = qHTS Assay for Disrupters of an Hsp90 Co-Chaperone Interaction; 71,000 tested, 0.44% active; AlphaScreen TPR2A-His6 binding biotin-Hsp90 C-terminal peptide; Potency, µM (highest dose often 57 µM), without a hit: at the top dose activity change, negative = inhibition; active = well fitted curve in either direction with a large enough effect; inconclusive = small, poorly fitted or top-dose-only effect, or another doubt; also: % is scaled to controls: 0 for no effect and ±100 for the full control effect
CRE-bla Fsk = Cell signaling CRE-BLA (Fsk stim). CHO CRE-bla reporter (cAMP response element driving beta-lactamase), forskolin EC10, beta-lactamase ratio. Potency, µM (doses to about 38.2 µM), inactives show at the top dose activity change, negative = inhibition, usual class: activators. 71,000 tested, 2.5% active. AID 662, 2007; active = well fitted activation curve with a large enough effect in the signal ratio, with a control signal flat, not every such curve was filed as active; inconclusive = small, poorly fitted or top-dose-only effect, or effect the other way, or a change in a side signal; the % refers to the signal ratio; also: % of control where 0% means no effect
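Forskolin analogue NKH 477 at EC10 stimulated CRE-driven beta-lactamase in CHO cells alongside compound dilution series. Beta-lactamase was measured with CCF4, excitation 405 nm, emission ratio 460/530 nm.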
Tau fil binding = qHTS Assay for Tau Filament Binding; Microtubule-associated protein tau (Homo sapiens), P10636; recombinant tau filaments, thioflavin S fluorescence, 15 h; filaments grown with octadecylsulfate alongside compound; Potency, µM (highest dose often 57.1 µM), inactives show top-dose activity change, negative = inhibition; 71,000 tested, 2% active; AID 596, 2007;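 also: % is scaled to controls: 0 for no effect and ±100 for the full control effect; actives lower thioflavin S fluorescence by blocking filaments or displacing dye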
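ThS-based fibril read: tau 1 uM final, inducer ODS 30 uM final, 37 C for 15 h, ex 450/em 510 nm.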
Active calls of the source: *; ? = inconclusive; . = no result given; ! = repeats disagree; [ ] = dose if it differs, or a comment. Unless noted, calls follow the shape of the dose curve; as a rule, active = well fitted curve in the direction sought with a large enough effect; inconclusive = small, poorly fitted or top-dose-only effect, or another doubt; inactive = no such curve, though single readings can be large; an effect the other way counts as inactive or inconclusive. Potency is read from the fitted curve at half-maximal effect.

SMILES	IkB signaling	15-hLO inh	Hsp90 Hop PPI	CRE-bla Fsk	Tau fil binding
Brc1ccc(-c2cn3cc(Cc4ccccc4)sc3n2)cc1	6%	.	.	.	.
CS(=O)(=O)Nc1cccc(-c2cncnc2-n2ccnc2)c1	-2%[11.4 µM]	-27%	9%	?	-8%
CC1=CC2=C(OC1N(C)C)c1cccc3cccc(c13)C2=O (stereo unspecified)	?	7.9µM*	-28%	-6%	14%
CCC(=O)Nc1sc2c(c1C(N)=O)CCC2	?	5%	-2%	17%	-11%
Oc1[nH]c2ccccc2c1/C=N/c1nccs1	1%	2%	-7%	?	13µM*
COc1ccc(C(=O)NCc2ccc3c(c2)CCN3C(C)=O)cc1OC	-2%	.	.	.	.
CN(Cc1ccccc1)C(=O)N[C@@H](Cc1ccccc1)C(=O)O	0%	3%	1%	-11%	0%
CCn1c2ccccc2c2nnc(SCCN3CCCCC3)nc21	-4%	.	.	.	.
CCCSCCCNC(=O)CN1C(=O)COc2ccc(S(=O)(=O)N3CCC(C)CC3)cc21	1%	.	.	.	.
CCCn1c(N2CCN(CC(=O)c3c(C)n(C)c4ccccc34)CC2)nc2c1c(=O)[nH]c(=O)n2C	1%	2%	-1%	7.9µM*	28%
Cc1cc(C(=O)CSCCCn2c(=O)[nH]c3ccccc32)c(C)n1C	0%	32µM*	-7%	-3%	2%
O=S(=O)(Nc1cc(F)ccc1F)c1ccc2[nH]c3c(c2c1)CCCCC3	-5%	.	.	.	.
C=CCOC(=O)C(C#N)c1nc2ccccc2nc1N1CCN(Cc2ccc3c(c2)OCO3)CC1 (stereo unspecified)	-4%	-6%	-16%	?	1.3µM*
Cc1nc(NCCO)c2nc(-c3ccccc3)n(CCN(C)C)c2n1	.	32µM*	-5%	?	-12%
O=c1[nH]c(CSc2nnc(-c3ccco3)n2-c2ccccc2)nc2sc3c(c12)CCC3	0%	0%	-8%	10µM*	96%
CCn1c(CNC(=O)C23CC4CC(CC(C4)C2)C3)nnc1SCC(=O)Nc1ccccc1	1%	.	.	.	.
Cc1cccc2c1-c1sc(C(=O)NCCc3ccc(Cl)cc3)cc1CO2	0%	.	.	.	.
Cn1c(=O)c(-c2ccc(Cl)cc2)nc2cnc(N3CCNCC3)nc21	-4%[11.4 µM]	?	2%	?	128%
O=c1oc2c(O)c(O)cc3c(=O)oc4c(O)c(O)cc1c4c23	2%[11.4 µM]	?	32µM*	?	?
COc1ccccc1Nc1nc(-c2cccs2)cs1	?	?	-19%	-2%	13µM*
CN1CCN(c2ccc(NC(=O)Cc3ccccc3)cc2)CC1	-4%	3%	-1%	?	-22%
CCCc1cc(C(N)=O)c(NC(=O)c2ccoc2C)s1	1%	?	?	10µM*	-24%
COc1cccc(-c2ccc3ncnc(NCCN4CCOCC4)c3c2)c1	3%[11.4 µM]	7%	-3%	17%	-10%
CN1CCN(C(=O)c2ccc3c(c2)N(Cc2c(F)cccc2Cl)C(=O)c2ccccc2S3)CC1	0%	.	.	.	.
CCOC(=O)c1ccccc1N/C=C1\CCCC1=O	2%	-6%	-2%	10µM*	2%
CC(=O)c1ccc2c3c(ccc(O)c13)CC2	-1%	?	?	?	4µM*
